Screening results from PubChem BioAssay.
Shown are actives, neighbours in structure and some others; about 2.3% of the full set was active somewhere.
CF NFkB block = cystic fibrosis NF-kB activation inhibition; KKLEB NF-kB-GFP reporter, PAF-induced, GFP fluorescence overnight; inhibition, % at 5 µM; actives 0.86% (n = 360,000);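 active = at least 50% inhibition at 5 µM, scaled per plate between neutral and stimulator controls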;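 also: PAF is a Pseudomonas aeruginosa culture filtrate used as stimulus; plate controls were PAF-stimulated DMSO wells for no effect and unstimulated DMSO wells for full effect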
HIF-2a block = inhibitors of HIF-2a. 786-0 RCC cells HIF-2a reporter, luciferase luminescence, overnight. inhibition, % at 18.8 µM. actives 0.72% (n = 360,000). AID 624352;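 active = inhibition of the luminescence signal of 40% or more relative to plate controls, in a single-dose primary screen at 18.75 µM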
iPSC survival up = enhancers of human iPSC single-cell survival; hiPSC single-cell survival, ATPlite luminescence; 100% = ROCK inhibitor wells, 0% = DMSO; actives 0.044% (n = 360,000); survival enhancement, % at 20 µM; in the data active = survival enhancement above about 18%;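 also: cells exposed to compounds for 16 hours before the ATP read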
KKLEB cytotox = counter-screen for CF NF-kB inhibitors: cytotoxicity; KKLEB CF airway cells viability, ATPlite luminescence, overnight; hits give low values; cells stimulated with P. aeruginosa culture filtrate; actives 0.36% (n = 360,000); activity change (cytotoxicity), % at 5 µM;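 active = corrected activity change at or below -50% at 5 µM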
TWEAK Fn14 block = inhibitors of TWEAK-Fn14 interaction signaling; TWEAK-stimulated Fn14 reporter cells, luciferase luminescence, 8 h; inhibition, % at 10 µM; actives 2% (n = 360,000); AID 1159606; in the data active = inhibition above about 50%
LGR2 antag = blocks bursicon-induced cAMP signaling via Drosophila LGR2. HEK293 LGR2, CRE-luciferase, bursicon-stimulated, 4 h. inhibition, % at 9.99 µM. actives 0.35% (n = 380,000);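 active = drop in luminescence signal, shown as inhibition above about 50% in the replicate tests, limit read from the data, passing the limit was not always enough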;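 also: agonist challenge used bursicon conditioned medium at about half maximal strength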
* hit, by the source's call; · = no result shown.

SMILES	CF NFkB block	HIF-2a block	iPSC survival up	KKLEB cytotox	TWEAK Fn14 block	LGR2 antag
C[C@@H]1CN([C@@H](C)CO)C(=O)c2cc(C#CC3CCCC3)cnc2O[C@@H]1CN(C)C(=O)Cc1ccccn1	·	·	·	·	·	-5.4
CCn1c(SCC(=O)Nc2nc3ccc(OC)cc3s2)nc2c1c(=O)n(C)c(=O)n2C	-14.7	-11.6	-1.5	-0.1	58.2*	54.5*
CC(C)(C)c1cc(NC(=O)C2CCCO2)no1 (stereo not drawn)	6.4	-186.2	1.2	4.5	64.7*	-23.5
O=C(ONC(=O)C1CCCCC1C(=O)NOC(=O)c1ccccc1)c1ccccc1 (stereo not drawn)	6.6	3.1	7.3	5.5	51.0*	34.9
Cc1ccc(C2=NN(C(=O)CN3CCN(C4CCS(=O)(=O)C4)CC3)C(c3ccco3)C2)cc1 (stereo not drawn)	26.9	36.8	-0.5	4.1	70.8*	-33.5
O=C(Cc1ccccc1)N/N=C/c1ccc([N+](=O)[O-])s1	0.3	-105.4	-0.9	7.3	9.4	·
O=[N+]([O-])c1ccc(C=CC=Cc2ccccc2)cc1	-46.6	-240.9	-1.3	11.0	-29.2	-78.0
COc1ccc(C(=O)/C=C/c2ccccc2)c(OC)c1	14.7	-120.7	-4.8	-20.4	58.5*	-0.1
COc1ccc(-c2cc(C(F)(F)F)nc(S(=O)(=O)CCCC(=O)Nc3cc(C)on3)n2)cc1OC	102.3*	-54.7	0.2	-74.8*	96.3*	90.4*
CC1(C)Cc2c(c(-c3ccco3)nc3sc4c(NCCO)ncnc4c23)CO1	-0.7	34.5	-0.7	-8.4	-0.6	-37.6
Cc1ccc(NS(=O)(=O)c2ccc(Cl)c(NC(=S)NC(=O)C3CCCCC3)c2)cc1Cl	33.5	12.5	1.0	-10.4	65.2*	2.6
CC(C)NC(=O)N(C)C[C@@H]1Oc2c(NS(=O)(=O)c3ccc(Cl)cc3)cccc2C(=O)N([C@@H](C)CO)C[C@@H]1C	·	·	·	·	·	-28.8
Cc1cc(Sc2ncnc(N)c2[N+](=O)[O-])ncn1	66.0*	15.8	-1.7	4.6	51.1*	·
O=S(=O)(NC1c2cccc3cccc(c23)C1Sc1ncccn1)c1ccccc1 (stereo not drawn)	-0.5	6.4	-2.1	-2.0	108.0*	15.9
O=c1nc2s/c(=C\c3ccc(-c4ccccc4[N+](=O)[O-])o3)c(=O)n2nc1-c1ccccc1	5.8	5.5	0.9	-4.9	56.9*	14.6
O=C(Nc1nc(-c2ccccc2)cs1)c1ccc2c(=O)n3c(nc2c1)CCCCC3	3.6	-59.8	2.8	16.5	106.0*	14.5
O=C(NCc1ccccc1)c1ccc(-c2cn[nH]c2)c2ccoc12	54.1*	-171.2	107.0*	-66.9*	-21.7	-14.6
O=C(C1CCCC1)N1CC(=O)N2[C@@H](CO)[C@H](c3ccc(-c4cccnc4)cc3)[C@@H]2C1	·	·	·	·	·	3.1
CN(C)S(=O)(=O)N1CCC(Oc2cccc(C(=O)NCCC3=CCCCC3)c2)CC1	-13.4	-59.5	-0.3	11.5	50.4*	12.7
Cc1nc(NC(=O)c2cc3ccccc3o2)sc1C	-12.1	-71.9	-0.5	-6.9	56.7*	-16.4
FC(F)Sc1ccc(NC(=S)NC2CCCCC2)cc1	6.7	-247.6	-1.2	0.7	-25.1	-22.5
C[C@H]1CN([C@@H](C)CO)S(=O)(=O)c2ccc(-c3ccncc3)cc2O[C@H]1CN(C)C(=O)C1CCCCC1	·	·	·	·	·	-9.1
O=C(NCC[C@@H]1CC[C@@H](NC(=O)C2CCOCC2)[C@@H](CO)O1)Nc1ccc(Cl)cc1	·	·	·	·	·	-7.8
Cc1cccc(N(C(=O)CNC(=O)c2ccco2)C(C(=O)NCC2CCCO2)c2ccccc2)c1 (stereo not drawn)	7.8	9.9	1.1	3.9	67.0*	6.8
COc1ccc(Nc2nc3cc(C)ccc3cc2C#N)c(OC)c1	21.1	12.0	2.2	-33.1	-4.5	6.6
SMILES	CF NFkB block	HIF-2a block	iPSC survival up	KKLEB cytotox	TWEAK Fn14 block	LGR2 antag
CC1=CC(C)(C)Nc2ccc(OC(=O)C(Cc3ccccc3)N3C(=O)c4ccccc4C3=O)cc21 (stereo not drawn)	13.2	80.7*	-2.3	3.3	110.3*	·
Cc1nc2ccccn2c1C(=O)Nc1ccc2c(c1)OCCO2	8.6	0.9	-3.1	-7.5	85.0*	·
C[C@H]1CN([C@@H](C)CO)C(=O)c2cc(C#CC(C)(C)O)cnc2O[C@@H]1CN(C)C(=O)C1CCCCC1	·	·	·	·	·	13.5
O=C(Nc1cccc(Cl)c1)N1C[C@@H]2[C@H](c3ccccc31)[C@@H](CO)N2C(=O)C1CC1	·	·	·	·	·	-22.1
CCOC(=O)N1C/C(=C\c2ccccc2)C(=O)/C(=C/c2ccccc2)C1	88.7*	94.6*	0.6	-10.4	0.1	29.0
CCC1=Nc2cc(C(=O)NCCN3CCOCC3)ccc2Sc2ccc(C)cc21	-31.1	9.7	-0.7	6.0	-18.3	-5.7
